# CYP2C9 inh = human CYP2C9 inhibition; P11712; CYP2C9 Supersomes, luciferin-H conversion, luminescence; inhibition, % at 5 µM; 96,000 compounds, 20% hits;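 active means blocking of liver enzyme CYP2C9 beyond about 50% at 5 µM, limit read from the data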
# Cav3 T inh = inhibitors of human Cav3.2 T-type calcium channel; O95180; Cav3.2-expressing cells, Fluo-4 calcium fluorescence FDSS; stronger effect = lower value; B-score at 10 µM; 100,000 compounds, 4% hits; AID 449739;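 active means single-dose well whose peak fluorescence ratio is a statistical outlier from its plate by either plate-standardised score or position-corrected B-score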
# Target sequence (O95180 whole entry, looked up): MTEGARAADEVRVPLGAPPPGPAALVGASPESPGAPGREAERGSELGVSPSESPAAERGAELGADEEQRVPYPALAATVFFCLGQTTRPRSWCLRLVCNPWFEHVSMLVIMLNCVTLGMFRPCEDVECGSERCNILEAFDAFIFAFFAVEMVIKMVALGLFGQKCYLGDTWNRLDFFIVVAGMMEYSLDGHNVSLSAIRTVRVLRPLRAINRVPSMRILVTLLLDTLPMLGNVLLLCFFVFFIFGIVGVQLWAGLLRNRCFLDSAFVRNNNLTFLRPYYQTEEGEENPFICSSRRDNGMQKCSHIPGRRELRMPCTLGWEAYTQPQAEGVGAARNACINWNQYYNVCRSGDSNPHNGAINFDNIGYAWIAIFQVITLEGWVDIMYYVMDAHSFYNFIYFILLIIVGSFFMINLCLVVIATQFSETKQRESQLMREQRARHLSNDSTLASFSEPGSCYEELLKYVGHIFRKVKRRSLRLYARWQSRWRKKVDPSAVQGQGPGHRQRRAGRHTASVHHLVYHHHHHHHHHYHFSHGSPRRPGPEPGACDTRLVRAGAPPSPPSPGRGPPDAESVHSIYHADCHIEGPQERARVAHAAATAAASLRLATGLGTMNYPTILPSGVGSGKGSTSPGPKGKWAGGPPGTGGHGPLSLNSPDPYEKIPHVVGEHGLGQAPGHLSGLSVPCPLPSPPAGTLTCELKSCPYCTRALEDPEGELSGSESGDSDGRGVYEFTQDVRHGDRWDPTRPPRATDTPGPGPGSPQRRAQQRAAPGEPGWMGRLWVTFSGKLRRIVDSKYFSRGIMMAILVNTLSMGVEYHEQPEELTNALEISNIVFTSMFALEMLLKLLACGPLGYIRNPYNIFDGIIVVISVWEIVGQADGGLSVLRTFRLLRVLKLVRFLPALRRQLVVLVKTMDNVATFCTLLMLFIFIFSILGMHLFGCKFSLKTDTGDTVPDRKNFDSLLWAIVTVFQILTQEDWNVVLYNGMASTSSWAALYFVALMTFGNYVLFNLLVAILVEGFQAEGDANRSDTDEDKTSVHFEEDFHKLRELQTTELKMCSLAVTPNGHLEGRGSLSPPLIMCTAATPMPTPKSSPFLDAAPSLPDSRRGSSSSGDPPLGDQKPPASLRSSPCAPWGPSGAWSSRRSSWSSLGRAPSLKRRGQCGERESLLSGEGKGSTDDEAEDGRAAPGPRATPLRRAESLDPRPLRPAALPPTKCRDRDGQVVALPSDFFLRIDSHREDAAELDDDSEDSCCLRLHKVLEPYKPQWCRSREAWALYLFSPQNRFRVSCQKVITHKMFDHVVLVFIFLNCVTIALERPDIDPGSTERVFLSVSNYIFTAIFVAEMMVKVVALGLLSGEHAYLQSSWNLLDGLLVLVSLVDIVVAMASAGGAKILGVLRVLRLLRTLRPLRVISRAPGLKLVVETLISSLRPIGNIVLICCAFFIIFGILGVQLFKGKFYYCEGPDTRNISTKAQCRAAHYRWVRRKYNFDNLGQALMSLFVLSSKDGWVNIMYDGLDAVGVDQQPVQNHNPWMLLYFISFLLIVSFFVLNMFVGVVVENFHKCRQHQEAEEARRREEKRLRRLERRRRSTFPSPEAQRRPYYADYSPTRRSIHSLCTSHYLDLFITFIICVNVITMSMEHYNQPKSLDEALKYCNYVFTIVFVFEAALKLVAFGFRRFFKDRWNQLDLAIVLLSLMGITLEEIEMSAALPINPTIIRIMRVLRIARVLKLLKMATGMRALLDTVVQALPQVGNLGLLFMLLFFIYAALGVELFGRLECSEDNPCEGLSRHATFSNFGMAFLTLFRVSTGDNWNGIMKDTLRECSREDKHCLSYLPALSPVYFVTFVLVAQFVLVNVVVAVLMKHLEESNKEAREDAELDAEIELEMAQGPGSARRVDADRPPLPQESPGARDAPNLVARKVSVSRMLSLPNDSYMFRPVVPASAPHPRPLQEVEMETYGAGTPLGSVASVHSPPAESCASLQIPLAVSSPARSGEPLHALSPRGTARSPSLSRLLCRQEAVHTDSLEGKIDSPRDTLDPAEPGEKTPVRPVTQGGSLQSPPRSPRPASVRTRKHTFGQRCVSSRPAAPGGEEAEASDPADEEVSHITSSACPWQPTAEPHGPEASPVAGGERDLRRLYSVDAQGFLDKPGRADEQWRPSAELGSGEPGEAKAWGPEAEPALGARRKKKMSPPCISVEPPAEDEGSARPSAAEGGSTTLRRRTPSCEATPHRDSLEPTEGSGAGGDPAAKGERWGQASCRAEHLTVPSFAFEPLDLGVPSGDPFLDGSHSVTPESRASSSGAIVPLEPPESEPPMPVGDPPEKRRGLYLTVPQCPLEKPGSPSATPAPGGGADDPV
# CYP2C19 inhib = blocks human cytochrome P450 2C19. P33261. CYP2C19 Supersomes, luciferin-H EGE luminescence, 30 min. inhibition, % at 5 µM. 96,000 compounds, 21% hits. AID 778;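 active means CYP2C19 inhibition above a set limit at 5 µM in the primary screen, cut at about 50% in these data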
# CYP2C19 act = activators of human cytochrome P450 2C19. P33261. recombinant CYP2C19, luciferin-H EGE luminescence; stronger effect = higher value; 0 = fully inhibited enzyme, 1 = untreated enzyme. activation factor at 5 µM. 96,000 tested, under 10 active. AID 1025;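 active means activation factor of at least 2 at 5 µM in the primary screen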
# CYP2C9 act = activators of human CYP2C9; P11712; activation factor at 5 µM; 96,000 compounds, 1.4% hits; recombinant CYP2C9, luciferin-H conversion, luminescence; stronger effect = higher value; factor 1 = untreated enzyme, 0 = blocked; AID 1024;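 active means activation factor of 2 or more for CYP2C9 at a 5 µM dose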
# A number is an active result; 0 = inactive; - = not tested or not shown. An excerpt weighted towards active compounds, which were near 27% of everything screened.
SMILES,CYP2C9 inh,Cav3 T inh,CYP2C19 inhib,CYP2C19 act,CYP2C9 act
CCOC(=O)NC1(C(F)(F)F)C(=O)N(Cc2ccccc2)C2=C1C(=O)CC(C)(C)C2 (stereo unspecified),0,0,71,0,0
Cc1ccc(C)c(CSc2nnc(-c3cccs3)n2Cc2ccco2)c1,0,0,52,0,0
COc1ccc(/C=C/C(=O)c2sc(-c3ccccc3)nc2C)cc1,0,0,0,0,0
C=CCn1c(COc2ccccc2)nnc1SC(C)C(=O)N/N=C/c1cc(Cl)ccc1O (stereo unspecified),50.0,-,0,0,0
O=c1c2c3c(sc2n2cnnc2n1C1CCCCC1)CCC3,0,-,0,0,0
Cn1c(N)c(C(=O)c2cc(-c3ccccc3)nc3ccccc23)c(=O)n(C)c1=O,0,0,0,0,0
CC(=O)Nc1cc(OC(=O)c2ccco2)cc(OC(=O)c2ccco2)c1,66,0,0,0,0
N#C/C(=C\c1ccc(N2CCOCC2)o1)c1nc2ccccc2[nH]1,0,-5.8,0,0,0
CCOC(=O)C(Cc1cc(C(C)=O)ccc1OC(C)C)C(=O)OCC,61,0,60,0,0
COc1ccc(N2C(C(C)=O)=NN(c3ccccc3)C2c2cccs2)cc1 (stereo unspecified),56,0,0,0,0
COc1ccc(C(CNC(=O)CCOc2ccccc2)N(C)C)cc1 (stereo unspecified),0,0,55,0,0
COc1ccc(C(c2nnnn2CCc2ccccc2)N2CCN(C3CCCC3)CC2)cc1OC (stereo unspecified),0,0,0,0,0
Cn1ccnc1SCC(=O)N(C1CCCCC1)C1CCCCC1,0,0,0,0,0
CCNc1nc(NCC)nc(Nn2cnnc2)n1,0,0,0,0,0
COc1cc(C2N(c3ccc(F)cc3)C(=O)C3CCCN32)cc(OC)c1OC (stereo unspecified),0,0,0,0,0
CCn1c(SCC(=O)NCCc2ccc(F)cc2)nnc1-c1cccs1,0,0,0,0,0
CCC(Cc1ccccc1)NC(=O)CSc1ccsc1[N+](=O)[O-] (stereo unspecified),0,0,72,0,0
C/C(=C\C(=O)c1ccncc1)Nc1ccccc1O,0,-5.7,97,0,0
COC(=O)C1CCN(C(c2cccs2)c2sc3nc(C)nn3c2O)CC1 (stereo unspecified),0,0,0,0,0
N#CC(c1ccc(Cl)cc1)c1ccc(Cl)nn1 (stereo unspecified),0,0,53,0,0
COc1cc(C(=O)NCc2ccccn2)ccc1OCc1c(C)noc1C,0,-,0,0,0
COc1ccc(CCNC(=O)c2nonc2N)cc1,-,0,-,-,-
O=C(NC(=S)NNC(=O)c1cccs1)c1ccc(Br)o1,0,-7.4,0,0,0
COCCn1c(SCC(=O)NC(=O)NC(C)(C)C)nc2ccccc21,0,0,57,0,0
COC(=O)c1ccc(CSc2ncnc3c2sc2nc(N4CCOCC4)c4c(c23)CCCC4)o1,-,0,-,-,-
SMILES,CYP2C9 inh,Cav3 T inh,CYP2C19 inhib,CYP2C19 act,CYP2C9 act
Cc1c(OCc2ccccc2)c(=O)ccn1Cc1ccccc1,0,0,68,0,0
CCn1ccc(C(=O)Nc2ccc(Cl)cn2)n1,0,0,67,0,0
Cn1c(=O)[nH]c(=O)c2c1nc(N1CCOCC1)n2CCCSc1ncccn1,0,0,0,0,0
CC(=O)Nc1cc(NC(=O)CCCC(=O)O)ccc1Cl,0,0,0,0,0
Cc1cc(C)c(S(=O)(=O)Nc2ccc3c4c(cccc24)CC3)c(C)c1,0,0,0,0,0
COc1ccc(-n2c(-c3ccccc3)cc3c2CCCC3=O)cc1,0,0,75.5,0,0
COC(=O)COc1ccc(S(=O)(=O)Nc2cc(OC)ccc2OC)cc1,0,0,98.9,0,0
O=C(Cc1cccs1)Nc1nnc(Cc2ccc(F)cc2)s1,0,-,0,0,0
O=C(Nc1ccc(O)c(-c2nc3ccccc3o2)c1)C1(c2ccccc2)CCCC1,87,0,0,0,0
CCn1c(SC(C)C(=O)OC)nnc1-c1c[nH]c2ccccc12 (stereo unspecified),0,0,66,0,0
Cc1cccc(NC(=O)C2CCCN2C(=O)Oc2ccccc2)c1 (stereo unspecified),57,0,88,0,0
CCC1CCCCN1Cc1nc2c(c(=O)n(C)c(=O)n2C)n1Cc1ccccc1 (stereo unspecified),-,0,-,-,-
Cc1ccc(S(=O)(=O)N(C)CCCC(=O)N2CCOCC2)cc1,0,0,0,0,0
Cc1c(C)n(CC(O)CN2CCCCC2)c2ccccc12 (stereo unspecified),0,0,0,0,0
CCC1Oc2ccc(C)cc2N(CC(=O)NCCCN2CCCCC2CC)C1=O (stereo unspecified),0,0,0,0,0
CCCCNC(=O)CN(CCc1ccccc1)S(C)(=O)=O,0,-5.3,72,0,0
O=C(Cc1ccccc1)NCCn1ccc2ccccc21,0,0,76,0,0
COc1ccc(C(=O)N(CC2CCCO2)C(C(=O)NC2CCCC2)c2ccc(Cl)cc2)cc1OC (stereo unspecified),0,0,0,0,0
CCCOC(=O)Nc1cc(OC)c(Cl)cc1OC,0,0,89,0,0
N=c1c(C(=O)NCc2ccco2)cc2c(=O)n3ccccc3nc2n1CC1CCCO1 (stereo unspecified),-,0,-,-,-
Cc1cc(C)n(C(C[N+](=O)[O-])c2ccc(Cl)cc2)n1 (stereo unspecified),58.5,0,76.2,0,0
O=C(c1ccncc1)N(Cc1cc2ccccc2[nH]c1=O)C1CCCCC1,74,0,90,0,0
Cc1ccc(NC2c3ccccc3C(=O)N2CCN2CCOCC2)cc1 (stereo unspecified),0,0,82,0,0
COc1ccc(OC)c([C@@H]2OCCC=C[C@H]2C)c1,-,0,-,-,-
Cc1ccc(Cn2nc(C)c(NC(=O)c3cc(-c4ccc5c(c4)OCO5)on3)c2C)cc1,53,-5.3,0,0,0
SMILES,CYP2C9 inh,Cav3 T inh,CYP2C19 inhib,CYP2C19 act,CYP2C9 act
O=C(CCCOc1ccc(Cl)cc1Cl)Nc1ccncc1,100,0,99,0,0
Cn1c(-c2ccc(Br)o2)nc2cc(Br)ccc21,0,0,0,0,0
COc1ccc(CCNC(=O)CSc2nc(N)c(C#N)c(-c3cccs3)c2C#N)cc1OC,0,0,0,0,0
COc1cc(CN2C(=O)C(NC(=O)c3ccco3)(C(F)(F)F)C3=C2CC(C)(C)CC3=O)cc(OC)c1 (stereo unspecified),60,0,0,0,0
Cc1cccc(OCCn2c(S(=O)(=O)O)nc3ccccc32)c1,0,0,0,0,0
Cc1ccc2cc3c(nc2c1)N(Cc1ccco1)CC3,0,0,0,0,0

# Compound activity: PubChem, several laboratories
